The values below come from PubChem BioAssay.

Experiment [1] is described as follows: blockers of polyQ-driven CASP3 activation – cell-based (AID 1583). Particulars: polyglutamine-induced caspase-3 activation, cell assay; stronger effect = higher value;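 tested at 10 µM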.
Experiment [2] can be described thus: yeast 75Q aggregation reduction – 75Q-TubU reporter (AID 1593). Particulars: Yeast 75Q polyglutamine aggregation reporter.
The nature of experiment [3]: restoration of touch response, mutant HTT neurons – whole organism, C. elegans mechanosensory neurons, N-terminal huntingtin (AID 1599). Particulars: C. elegans polyQ-huntingtin mechanosensory neurons, stronger effect = higher value.
A short description of experiment [4]: blockers of cytochrome c efflux from mitochondria – biochemical, purified mitochondria (AID 1603).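 Also: mouse liver mitochondria challenged with calcium chloride; signal normalized to the plate average as 100%.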 Particulars: stronger effect = lower value.
A short description of experiment [5]: polyglutamine aggregate formation blockers (AID 1604). Particulars: polyglutamine-induced protein aggregation inhibition assay; stronger effect = higher value; tested at 2.5 µM.
Experiment [6] can be described thus: glutamate transport activators, MN-1 cells, MN-1 cell line (AID 1612).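 Also: tested at 1 µM final; 0% = mean of DMSO vehicle wells on each plate; positive means more glutamate uptake than control and negative means less.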 Particulars: MN-1 motor neuron cells, stronger effect = higher value.
Experiment [7] can be described thus: 75Q-TubH aggregate inhibition, S. cerevisiae, yeast (AID 1616). Particulars: S. cerevisiae 75Q-TubH polyglutamine aggregation suppression; stronger effect = higher value.
A short description of experiment [8]: compounds altering viability of human ES cells (AID 493140; call rule not given here;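 also: cells exposed to compounds for four days before counting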). Particulars: human embryonic stem cell survival screen; stronger effect = higher value.
Experiment [9] in a line: signal quenchers or enhancers, Cy5 substrate/SSB – biochemical, NIH Clinical Collection, E. coli SSB, artefact control for HCV NS3 helicase inhibitor project (AID 743268; call rule not given here). Particulars: Cy5-oligo bound E. coli SSB, fluorescence interference.
Experiment [10] concerns Hepatitis C virus NS3 helicase. The experiment in a line: blockers of NS3h binding to DNA – biochemical, fluorescence polarization, NIH Clinical Collection, primary screen (AID 743270; call rule not given here). Particulars: NS3 helicase binding to Cy5-dT15 DNA, stronger effect = higher value, concentration not given here.
Experiment [11] has as its target Single-stranded DNA-binding protein (Escherichia coli (strain K12)) (UniProt P0AGE0). The experiment in a line: SSB-ssDNA binding inhibitors – biochemical, fluorescence polarization, NIH Clinical Collection, counter-screen for HCV NS3 helicase inhibitor project (AID 743271; in the data active = inhibition above about 28%). Particulars: E. coli SSB-DNA binding, stronger effect = higher value, concentration not given here. For orientation: In fluorescence polarisation assays a small probe gives low polarisation when free and higher when bound to something large.

A short description of experiment [12]: compounds distorting NS3 helicase fluorescence signal – biochemical, NIH Clinical Collection, artefact control for HCV NS3 helicase inhibitor project (AID 743272; call rule not given here;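 also: HCV NS3 helicase with a Cy5 labelled single stranded DNA probe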). Particulars: fluorescence interference counterscreen, HCV NS3 helicase assay; stronger effect = lower value. (The purpose of a counterscreen is to sort out artefacts and off-target activity.)
In a further experiment the test system is R275C. The experiment in a line: BK channel mutant inhibitors and activators – cell-based, U2OS BacMam, thallium flux, beta subunits, selectivity assay, profiling panel (AID 1259406).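 Also: initial slope of Thallos dye fluorescence rise after thallium is added; log ratio against the mean of 0.3% DMSO vehicle wells on the same plate.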 Particulars: U2OS BacMam BK variants, at 30 µM.
A further experiment relates to R275C/beta1. The description is as above. Particulars: U2OS BacMam BK variants, at 30 µM.
For another experiment, the system named is R275C/beta2Delta. Described as above. Particulars: U2OS BacMam BK variants, at 30 µM.
In the next experiment the test system is R275C/beta4. Described as above. Particulars: U2OS BacMam BK variants, at 30 µM.
The next experiment concerns R275C/Slo1WT/beta2. Described as above. Particulars: U2OS BacMam BK variants, at 30 µM.
Experiment [13] is described as follows: growth inhibition, single agents and combos, ICB984, cell-based, cisplatin or BGB combos, synergistic combos for chromothripsis tumors (AID 1671451; call rule not given here;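 also: cells exposed for 96 hours before readout; 0% = vehicle DMSO and 100% = killing by high DMSO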). Particulars: ICB984 medulloblastoma cells, drug combinations, stronger effect = higher value.
The nature of experiment [14]: galactose survival enhancers in mitochondrial complex I cybrids – cell-based, galactose medium, ATP luminescence, primary screen (AID 1645843;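 active = z-score of at least 1.8 in each of two replicates, scored against plate mean and spread of sample wells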;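 also: positive z means more ATP and so rescue of galactose-driven cybrid death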). Particulars: complex I mutant cybrid cells, 72 h, stronger effect = higher value.

Where “and” joins values, the source holds several entries; their conditions need not be identical. Equal values may be shown once. For part of these data: Entries with a potency or affinity are not part of this list. Calls of active or inactive are those of the source.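 The calls were made as follows, unless noted: active = thallium flux through the channel raised or lowered by more than 3 SD from vehicle-only wells, actives on both sides; inactive = the rest.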

One may read the inhibition as the change of the read-out against control, counted positive when it falls. In the case of `CC(C)NCC(O)c1ccc(O)c(O)c1` (stereo not given), the inhibition in experiment [1] is 19.5%; in [10], -5% (inactive); in experiment [11], -0.48% (inactive). For the same compound, the score in experiment [2] was 1.1. Also, in [3], the rescue above control was 7.5. The cytochrome c release ratio in experiment [4] is 0.68. In addition, the inhibition of aggregation in [5] was 84.7%. Further, the glutamate uptake change in experiment [6] was -0.29%. In [7], this compound showed an aggregation suppression score of 1.28. Further, the survival in experiment [8] was 4.58 (inactive) and 3.08 (inactive). The fluorescence ratio in [9] is 1.01 (inactive); in experiment [12], 0.95 (inactive). The log fold change Tl+ flux with R275C was 0.0272 (inactive); in the experiment with R275C/beta1, -0.0419 (inactive); in the experiment with R275C/beta2Delta, 0.00121 (inactive); in the experiment with R275C/beta4, 0.0195 (inactive); with R275C/Slo1WT/beta2, -0.00526 (inactive).
With `Nc1nc2c(ncn2COCCO)c(=O)[nH]1`, the inhibition in [1] was 6.39%; in [13] (BGB IC20 combo, at 0.005 µM), 14.3% and 0.139%; in experiment [13] (BGB IC40 combo, at 0.005 µM), -30.6% and -19%; in experiment [13] (BGB IC40 combo, at 0.05 µM), -33.3% and -34.4%; in [13] (at 0.5 µM), -25.4% (inactive) and -25.1% (inactive); in [13] (cisplatin combo, at 0.05 µM), -37% and -39.3%. The inhibition is -27.7% and -16.9% in [13] (cisplatin combo, at 0.5 µM); -26.2% and -27.5% in experiment [13] (cisplatin combo, at 5 µM); -25.9% and 2.01% in experiment [13] (measured here: 5 uM single agent, at 5 µM). Further, in experiment [2], the score was 1.1. Also, in experiment [3], the rescue above control is 0.24. The cytochrome c release ratio in [4] is 1.05. The compound also showed an inhibition of aggregation in experiment [5] of 51.5%. Besides, the glutamate uptake change in experiment [6] is 13.5%. The same compound came in with an aggregation suppression score in experiment [7] of 1.27. Moreover, in [8], the survival was 18.2 (inactive). For the same compound, the log fold change Tl+ flux is -0.024 (inactive) in the experiment on R275C; -0.0244 (inactive) with R275C/beta1; -0.00892 (inactive) in the experiment with R275C/beta2Delta; 0.0324 (inactive) with R275C/beta4; 0.0456 (inactive) with R275C/Slo1WT/beta2.
For the compound `CCN(CC)CCCC(C)Nc1ccnc2cc(Cl)ccc12` (stereo not given), in experiment [1], the inhibition is 9.86%. Further, the score in experiment [2] worked out at 1.1. Moreover, in experiment [3], the rescue above control amounted to 4.09. Moreover, the cytochrome c release ratio in experiment [4] came to 1.15. The inhibition of aggregation in experiment [5] is 68.5%. The glutamate uptake change in [6] was -7.63%. Moreover, the aggregation suppression score in [7] is 1.49. Besides, the survival in experiment [8] was 6.67 (inactive). Also, in experiment [14], the z-score is -1.02 (inactive) and -1.18 (inactive).
With `CC1=C(CC(=O)O)c2cc(F)ccc2/C1=C\c1ccc(S(C)=O)cc1` (stereo not given), the figures for the inhibition in [1], in experiment [10] and in experiment [11] were 12.6%, -7.73% (inactive) and -3.53% (inactive), respectively. The same compound came in with a score in experiment [2] of 0.78. Further, the rescue above control in experiment [3] was -1.24. Also, in [4], the cytochrome c release ratio turned out to be 0.97. The compound further displayed an inhibition of aggregation in experiment [5] of 78.9%. Also, the glutamate uptake change in [6] is 3.54%. Further, the aggregation suppression score in [7] stood at 1.01. In addition, the fluorescence ratio was 1.04 (inactive) in [9] and 1.01 (inactive) in [12]. Also, the z-score in experiment [14] is -0.94 (inactive) and -0.735 (inactive) and -0.12 (inactive). Moreover, the log fold change Tl+ flux in the experiment on R275C is -0.0121 (inactive); in the experiment with R275C/beta1, -0.0305 (inactive); in the experiment on R275C/beta2Delta, -0.0296 (inactive); in the experiment with R275C/beta4, 0.044 (inactive); in the experiment with R275C/Slo1WT/beta2, 0.0257 (inactive).
Consider `CCC(C)(C)C(=O)O[C@H]1C[C@@H](C)C=C2C=C[C@H](C)[C@H](CC[C@@H]3C[C@@H](O)CC(=O)O3)[C@H]21`, for which the survival in experiment [8] was 1.17 (inactive). For the same compound, the fluorescence ratio in experiment [9] is 1.04 (inactive); in experiment [12] it was 0.92 (inactive). The inhibition in [10] was -1.36% (inactive); in experiment [11], 6.39% (inactive). Besides, the z-score in [14] was -1.4 (inactive) and -0.73 (inactive) and -0.85 (inactive). The log fold change Tl+ flux is 0.0702 (inactive) in the experiment with R275C; 0.116 (active) with R275C/beta1; 0.0611 (inactive) with R275C/beta2Delta; 0.067 (inactive) in the experiment on R275C/beta4; -0.0513 (inactive) with R275C/Slo1WT/beta2.
